# Test results published in PubChem BioAssay (EPA / NIEHS).
# “And” between values parts separate entries of the source, which are not always exact repeats. Identical values can stand only once. More than one record can exist for a structure, and the calls need not agree. The source made the active and inactive calls. The calls were made as follows: active = hit-call score of the fitted dose curve at least 0.9, where 1 is the maximum; inactive = score below 0.9.
# Key:
# [1] = read-out: Interleukin 2 (IL2), IL2 (gene 3558); test: BSK_BT_xIL2: BioMAP Diversity Plus: BT Assay for Interleukin 2 (IL2) Biomarker Activity (AID 2284245); details: primary human B cells with PBMC
# Outline: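 B cell + PBMC co-culture (human primary), compound added, 24 h incubation; secreted IL-2 measured multiplexed on Luminex xMAP; gain-of-signal fit vs DMSO.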
# [2] = read-out: Basic fibroblast growth factor (bFGF), FGF2 (gene 2247); test: BSK_MyoF_bFGF: BioMAP Diversity Plus: MyoF Assay for Basic fibroblast growth factor (bFGF) Biomarker Activity (AID 2284246); details: primary human lung fibroblasts
# Outline: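 ELISA-measured bFGF level serves as the read-out, taken 24 h after chemical dosing of human lung fibroblasts. Values represent signal gain over the DMSO negative control.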
# [3] = read-out: Collagen IV, COL4A1 (gene 1282); test: BSK_MyoF_CollagenIV: BioMAP Diversity Plus: MyoF Assay for Collagen IV Biomarker Activity (AID 2284247); details: primary human lung fibroblasts
# Outline: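 Steps: dose human lung fibroblasts; culture 24 h; quantify Collagen IV by ELISA; fit increase versus DMSO control. Parallel SRB total-protein staining (0.1% SRB after 10% TCA fixation, 560 nm) tracks overt cytotoxicity.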
# [4] = read-out: Plasminogen activator inhibitor-1 (PAI1), SERPINE1 (gene 5054); test: BSK_MyoF_PAI1: BioMAP Diversity Plus: MyoF Assay for Plasminogen activator inhibitor-1 (PAI1) Biomarker Activity (AID 2284256); details: primary human lung fibroblasts;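 as to outcome: PAI-1 protein level measured by ELISA in fibroblast cultures; PAI-1 read 24 h after compound addition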
# Outline: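 MyoF lung fibroblasts, human primary; compound 24 h; PAI-1 ELISA; positive-direction fit vs DMSO baseline; parallel SRB total-protein staining for cytotoxicity.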
# [5] = read-out: Interleukin-8 (IL8), CXCL8 (gene 3576); test: BSK_MyoF_IL8: BioMAP Diversity Plus: MyoF Assay for Interleukin-8 (IL8) Biomarker Activity (AID 2284261); details: primary human lung fibroblasts
# Outline: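 Lung fibroblasts (human primary) → chemical exposure → 24 h → IL-8 measured by ELISA. Signal increase scored versus DMSO control.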
# Decorin, DCN (gene 1634) = test: BSK_MyoF_Decorin: BioMAP Diversity Plus: MyoF Assay for Decorin Biomarker Activity (AID 2284265); details: primary human lung fibroblasts
# Outline: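 ELISA readout of decorin, 24 h post-dosing; primary human lung fibroblast (MyoF) culture; gain-of-signal fit vs DMSO baseline.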
# [6] = read-out: Monokine induced gamma interferon (MIG), CXCL9 (gene 4283); test: BSK_KF3CT_MIG: BioMAP Diversity Plus: KF3CT Assay for Monokine induced gamma interferon (MIG) Biomarker Activity (AID 2284248); details: primary human keratinocytes with fibroblasts
# Outline: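 ELISA read-out of MIG after 24 h chemical exposure of human skin primary co-culture (keratinocytes, foreskin fibroblasts). Gain of signal relative to DMSO negative control was analysed.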
# [7] = read-out: Vascular cell adhesion molecule 1 (VCAM1), VCAM1 (gene 7412); test: BSK_BF4T_VCAM1: BioMAP Diversity Plus: BF4T Assay for Vascular cell adhesion molecule 1 (VCAM1) Biomarker Activity (AID 2284249); details: primary human bronchial epithelial cells with fibroblasts
# Outline: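 Human bronchial epithelial cell and dermal fibroblast co-culture exposed 24 h. VCAM-1 measured by ELISA; parallel SRB total-protein staining for cytotoxicity. Fitted in positive direction relative to DMSO.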
# [8] = read-out: Collagen I, COL1A1 (gene 1277); test: BSK_hDFCGF_CollagenI: BioMAP Diversity Plus: hDFCGF Assay for Collagen I Biomarker Activity (AID 2284250); details: primary human foreskin fibroblasts
# Outline: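 Human skin primary fibroblasts dosed with test chemical, harvested at 24 h, Collagen I quantified by ELISA; parallel SRB staining (0.1% SRB after 10% TCA fixation, 560 nm) tracked cytotoxicity.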
# [9] = read-out: Interferon-inducible T-cell alpha chemoattractant (ITAC), CXCL11 (gene 6373); test: BSK_hDFCGF_ITAC: BioMAP Diversity Plus: hDFCGF Assay for Interferon-inducible T-cell alpha chemoattractant (ITAC) Biomarker Activity (AID 2284251); details: primary human foreskin fibroblasts
# Outline: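 Primary human foreskin fibroblasts (hDFCGF system) treated for 24 h; I-TAC quantified by ELISA. Gain-direction fitting versus DMSO; parallel SRB staining of total protein flagged overt cytotoxicity.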
# [10] = read-out: Monocyte Chemoattractant Protein-1 (MCP1), CCL2 (gene 6347); test: BSK_IMphg_MCP1: BioMAP Diversity Plus: IMphg Assay for Monocyte Chemoattractant Protein-1 (MCP1) Biomarker Activity (AID 2284253); details: primary human endothelial cells with macrophages
# Outline: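 Human venular endothelial cells co-cultured with macrophages; MCP-1 measured by ELISA 24 hours post-dose and fitted against DMSO. Cytotoxicity monitored by SRB total-protein staining in parallel cultures.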
# [11] = read-out: Interleukin-8 (IL8), CXCL8 (gene 3576); test: BSK_KF3CT_IL8: BioMAP Diversity Plus: KF3CT Assay for Interleukin-8 (IL8) Biomarker Activity (AID 2284254); details: primary human keratinocytes with fibroblasts
# Outline: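 IL-8 read-out: ELISA, 24 h post-dose, human skin primary co-culture (keratinocytes + foreskin fibroblasts). DMSO = baseline; positive-direction fit.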
# [12] = read-out: Macrophage Inflammatory Protein-1 Alpha (MIP1a), CCL3 (gene 6348); test: BSK_IMphg_MIP1a: BioMAP Diversity Plus: IMphg Assay for Macrophage Inflammatory Protein-1 Alpha (MIP1a) Biomarker Activity (AID 2284255); details: primary human endothelial cells with macrophages
# Outline: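 Co-culture of human venular endothelial cells and macrophages exposed to compounds for 24 h; MIP-1a measured by ELISA relative to DMSO. Cytotoxicity assessed in parallel cultures by sulforhodamine B total-protein staining at 560 nm.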
# CD69, CD69 (gene 969) = test: BSK_IMphg_CD69: BioMAP Diversity Plus: IMphg Assay for CD69 Biomarker Activity (AID 2284257); details: primary human endothelial cells with macrophages
# Outline: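 Human venular endothelial cells co-cultured with macrophages; CD69 quantified by ELISA 24 h after compound addition. Activity fitted in the positive direction relative to DMSO baseline; cytotoxicity tracked in parallel cultures via SRB total-protein staining.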
# [13] = read-out: Eotaxin 3, CCL26 (gene 10344); test: BSK_BF4T_Eotaxin3: BioMAP Diversity Plus: BF4T Assay for Eotaxin 3 Biomarker Activity (AID 2284258); details: primary human bronchial epithelial cells with fibroblasts
# Outline: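 Co-culture of human bronchial epithelial cells and dermal fibroblasts, exposed to chemicals for 24 h versus DMSO. Eotaxin-3 quantified by ELISA; cytotoxicity checked in parallel cultures by sulforhodamine B total-protein staining.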
# [14] = read-out: Monocyte Chemoattractant Protein-1 (MCP1), CCL2 (gene 6347); test: BSK_BF4T_MCP1: BioMAP Diversity Plus: BF4T Assay for Monocyte Chemoattractant Protein-1 (MCP1) Biomarker Activity (AID 2284259); details: primary human bronchial epithelial cells with fibroblasts
# Outline: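 Co-culture of bronchial epithelial cells and dermal fibroblasts dosed with chemical; MCP-1 measured by ELISA 24 h later. Activity fitted in positive direction versus DMSO; cytotoxicity checked by SRB staining in parallel cultures.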
# [15] = read-out: Intercellular Adhesion Molecule 1 (ICAM1), ICAM1 (gene 3383); test: BSK_BF4T_ICAM1: BioMAP Diversity Plus: BF4T Assay for Intercellular Adhesion Molecule 1 (ICAM1) Biomarker Activity (AID 2284260); details: primary human bronchial epithelial cells with fibroblasts
# Outline: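 Co-culture of human bronchial epithelial cells and dermal fibroblasts exposed 24 h to chemical; cell-surface ICAM-1 quantified by ELISA. Parallel SRB total-protein staining assessed cytotoxicity; activity fitted relative to DMSO.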
# CD90, THY1 (gene 7070) = test: BSK_BF4T_CD90: BioMAP Diversity Plus: BF4T Assay for CD90 Biomarker Activity (AID 2284262); details: primary human bronchial epithelial cells with fibroblasts
# Outline: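 Co-culture of human bronchial epithelial cells and dermal fibroblasts, 24 h compound exposure. Cell-surface CD90 measured by ELISA relative to DMSO; parallel SRB total-protein staining for cytotoxicity.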
# [16] = read-out: Interleukin-8 (IL8), CXCL8 (gene 3576); test: BSK_BF4T_IL8: BioMAP Diversity Plus: BF4T Assay for Interleukin-8 (IL8) Biomarker Activity (AID 2284263); details: primary human bronchial epithelial cells with fibroblasts
# Outline: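 Human bronchial epithelial cells with dermal fibroblasts co-culture; IL-8 measured by ELISA 24 hours after dosing, fitted vs DMSO. Cytotoxicity tracked in parallel cultures by SRB total-protein staining.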
# [17] = read-out: Interleukin-1 alpha (IL1a), IL1A (gene 3552); test: BSK_BF4T_IL1a: BioMAP Diversity Plus: BF4T Assay for Interleukin-1 alpha (IL1a) Biomarker Activity (AID 2284264); details: primary human bronchial epithelial cells with fibroblasts
# Outline: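 Human bronchial epithelial cells co-cultured with dermal fibroblasts, dosed and read at 24 h. Secreted/surface IL-1α quantified by ELISA; gain-of-signal fitted relative to DMSO baseline. Parallel SRB total-protein staining tracked cytotoxicity.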
compound,measurement,setting,value
CC1(C)CC(O)CC(C)(C)N1[O],outcome,[1],inactive
same,outcome,[2],inactive
same,outcome,[3],inactive
same,outcome,[4],inactive
same,outcome,[5],inactive
same,outcome,"Decorin, DCN (gene 1634)",inactive
O=C(O)C(F)(F)C(F)(F)C(F)(F)C(F)(F)C(=O)O,outcome,[1],inactive
same,outcome,[2],inactive
same,outcome,[3],inactive
same,outcome,[6],inactive
same,outcome,[7],inactive
same,outcome,[8],inactive
same,outcome,[9],inactive
same,outcome,[10],inactive
same,outcome,[11],inactive
same,outcome,[12],inactive
same,outcome,[4],inactive
same,outcome,"CD69, CD69 (gene 969)",inactive
same,outcome,[13],inactive
same,outcome,[14],inactive
same,outcome,[15],inactive
same,outcome,[5],inactive
same,outcome,"CD90, THY1 (gene 7070)",inactive
same,outcome,[16],inactive
same,outcome,[17],inactive
same,outcome,"Decorin, DCN (gene 1634)",inactive
CC(c1cc(C(C)(C)C)cc(C(C)(C)C)c1O)c1cc(C(C)(C)C)cc(C(C)(C)C)c1O,AC50,[1],20 µM (active)
same,outcome,[2],inactive
same,outcome,[3],inactive
same,outcome,[4],inactive
same,outcome,[5],inactive
same,outcome,"Decorin, DCN (gene 1634)",inactive
O=C(Oc1ccccc1)c1ccccc1C(=O)Oc1ccccc1,outcome,[1],inactive
same,outcome,[2],inactive
same,outcome,[3],inactive
same,outcome,[4],inactive
same,outcome,[5],inactive
same,outcome,"Decorin, DCN (gene 1634)",inactive
CCCCCCOC(=O)CCCCC(=O)OCCCCCC,outcome,[1],inactive
same,outcome,[2],inactive
same,outcome,[3],inactive
same,outcome,[4],inactive
same,outcome,[5],inactive
same,outcome,"Decorin, DCN (gene 1634)",inactive
COc1ccc(C(=O)/C(Br)=C\C(=O)O)cc1,AC50,[1],23.2 µM (active) and 20 µM (active)
same,outcome,[2],inactive
same,outcome,[3],inactive
same,outcome,[4],inactive
same,AC50,[5],3.97 µM (active)
same,outcome,[5],inactive
same,outcome,"Decorin, DCN (gene 1634)",inactive
CCc1cccc(C)c1N(C(=O)CS(=O)(=O)O)C(C)COC (configuration not stated),outcome,[1],inactive
same,outcome,[2],inactive
same,outcome,[3],inactive
same,outcome,[4],inactive
same,outcome,[5],inactive
same,outcome,"Decorin, DCN (gene 1634)",inactive
Clc1cc(Cl)c(Cl)c(Cl)c1Cl,outcome,[1],inactive
same,outcome,[2],inactive
same,outcome,[3],inactive
same,AC50,[4],31.9 µM (active)
same,outcome,[5],inactive
same,outcome,"Decorin, DCN (gene 1634)",inactive
CC(C)CCCCCOC(=O)CS,outcome,[1],inactive
same,outcome,[2],inactive
same,outcome,[3],inactive
same,outcome,[4],inactive
same,outcome,[5],inactive
same,outcome,"Decorin, DCN (gene 1634)",inactive
CC1=CC=C(C(C)C)CC1,outcome,[1],inactive
same,outcome,[2],inactive
same,outcome,[3],inactive
same,outcome,[4],inactive
same,outcome,[5],inactive
same,outcome,"Decorin, DCN (gene 1634)",inactive
C=C(C)C(=O)OCCCCCCCCCCCC,outcome,[1],inactive
same,outcome,[2],inactive
same,outcome,[3],inactive
same,outcome,[4],inactive
same,outcome,[5],inactive
same,outcome,"Decorin, DCN (gene 1634)",inactive
CCNc1nc(NC(C)(C)C)nc(OC)n1,outcome,[1],inactive
same,outcome,[2],inactive
same,outcome,[3],inactive
same,outcome,[4],inactive
same,outcome,[5],inactive
same,outcome,"Decorin, DCN (gene 1634)",inactive
